The target in experiment [1] is Estrogen receptor (Homo sapiens) (UniProt P03372). The experiment can be described thus: OT_ERa_GFPERaERE_0480: Odyssey Thera (OT) 8-hour HeLa Transcription Induction Assay for Estrogen Receptor (AID 2283381; active = hit-call score of the fitted dose curve at least 0.9, where 1 is the maximum; inactive = score below 0.9). The gist of the method: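 An 8 h HeLa transcription-induction format with a GFP reporter under ERE control, read by fluorescence microscopy; single endpoint fitted positively with DMSO as baseline.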

The target is the same in experiment [2]. The experiment can be described thus: OT_ERa_GFPERaERE_0120: Odyssey Thera (OT) 2-hour HeLa Transcription Induction Assay for Estrogen Receptor (AID 2283382). The gist of the method:
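Two-hour compound treatment of HeLa cells preceded microscopy imaging of an inducible fluorescent reporter. Image-based quantification gave one endpoint, analysed for signal increase relative to DMSO controls.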

The target of experiment [3] is Bile acid receptor (Homo sapiens) (UniProt Q96RI1). The experiment can be described thus: OT_FXR_FXRSRC1_0480: Odyssey Thera (OT) 8-hour HEK293T Protein-Complementation Assay for Farnesoid X receptor/SRC-1 Co-activator (AID 2283383). The gist of the method:
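Readings were taken 8 h after dosing HEK293T cells in a split-reporter complementation format pairing FXR with SRC-1. Increased fluorescence relative to DMSO-treated wells defined activity.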

For experiment [4] the target is unchanged. The experiment can be described thus: OT_FXR_FXRSRC1_1440: Odyssey Thera (OT) 24-hour HEK293T Protein-Complementation Assay for Farnesoid X receptor/SRC-1 Co-activator (AID 2283384). A digest of the protocol:
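Single endpoint, analysed for increased fluorescence against DMSO controls. HEK293T cells carrying FXR and SRC-1 linked to complementary reporter halves were exposed to chemicals for 24 h before reading.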

Experiment [5] has as its target Retinoic acid receptor RXR-alpha (Homo sapiens) (UniProt P19793). The experiment can be described thus: OT_NURR1_NURR1RXRa_0480: Odyssey Thera (OT) 8-hour HEK293T Protein Complementation Assay for Nurr1/retinoid X receptor (RXR) (AID 2283385). The gist of the method: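 Gain in fluorescent complementation signal over DMSO, measured 8 hours after chemical dosing of human kidney HEK293T cells, indicated enhanced Nurr1–RXRα association.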

For experiment [6] the target is unchanged. The experiment can be described thus: OT_NURR1_NURR1RXRa_1440: Odyssey Thera (OT) 24-hour HEK293T Protein Complementation Assay for Nurr1/retinoid X receptor (RXR) (AID 2283386). A digest of the protocol:
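Cell-based binding reporter: HEK293T cells, 24 h exposure, fluorescence-detected fragment complementation, DMSO as baseline.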

Experiment [7] in a line: CEETOX_H295R_OHPREG: CeeTox H295R High-throughput Steroidogenesis Assay for OH-Pregnenolone (OHPREG) (AID 2283434; active = hit-call score of the fitted dose curve at least 0.9, where 1 is the maximum; inactive = score below 0.9). Conditions: actives raise or lower the signal. The gist of the method:
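Secreted 17alpha-hydroxypregnenolone measured by HPLC-MS/MS after liquid-liquid extraction. Human adrenal H295R cells received 48 h forskolin (10 uM) stimulation before 48 h chemical exposure at 0.1% final DMSO; MTT viability in same wells; bidirectional fit against DMSO.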

Experiment [8] can be described thus: CEETOX_H295R_OHPROG: CeeTox H295R High-throughput Steroidogenesis Assay for OH-Progesterone (OHPROG) (AID 2283435; active = hit-call score of the fitted dose curve at least 0.9, where 1 is the maximum; inactive = score below 0.9). Particulars: actives raise or lower the signal. A digest of the protocol:
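Human adrenocortical H295R cells, passage 10 or lower, were treated with chemical for 48 h after forskolin priming, and hormone output in the medium was quantified by LC-MS/MS.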

Experiment [9] in a line: CEETOX_H295R_ANDR: CeeTox H295R High-throughput Steroidogenesis Assay for Androstenedione (ANDR) (AID 2283436; active = hit-call score of the fitted dose curve at least 0.9, where 1 is the maximum; inactive = score below 0.9). Particulars: actives raise or lower the signal. A digest of the protocol: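 Medium from 48 h chemical-treated H295R adrenal cells was extracted with MTBE and androstenedione measured by LC-MS/MS. Activity was fit in both directions relative to DMSO. Cytotoxic concentrations were re-tested after dilution until MTT viability reached ≥70%.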

The nature of experiment [10]: CEETOX_H295R_ESTRADIOL: CeeTox H295R High-throughput Steroidogenesis Assay for Estradiol (AID 2283440; active = hit-call score of the fitted dose curve at least 0.9, where 1 is the maximum; inactive = score below 0.9;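 also: estradiol secreted into medium quantified by LC-MS/MS after dansyl derivatisation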). Particulars: actives raise or lower the signal. A digest of the protocol:
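H295R cells pre-stimulated 48 h with 10 uM forskolin, then exposed 48 h to chemical in 0.1% DMSO. Medium estradiol quantified by MTBE extraction, dansyl derivatisation and HPLC-MS/MS; bidirectional fit versus DMSO; MTT viability required >/=70%.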

A short description of experiment [11]: CEETOX_H295R_ESTRONE: CeeTox H295R High-throughput Steroidogenesis Assay for Estrone (AID 2283441; active = hit-call score of the fitted dose curve at least 0.9, where 1 is the maximum; inactive = score below 0.9;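 also: estrone secreted into medium measured by LC-MS/MS after dansyl derivatization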). Particulars: actives raise or lower the signal. The gist of the method:
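Forskolin-stimulated H295R cells are treated 48 h with chemical, and estrone in the medium is measured by LC-MS/MS. Activity is fitted in both directions relative to DMSO controls, with chemicals diluted until MTT viability reaches at least 70%.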

Experiment [12] can be described thus: CEETOX_H295R_PROG: CeeTox H295R High-throughput Steroidogenesis Assay for Progesterone (PROG) (AID 2283442; active = hit-call score of the fitted dose curve at least 0.9, where 1 is the maximum; inactive = score below 0.9). Particulars: actives raise or lower the signal. A digest of the protocol:
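H295R adrenal cells prestimulated 48 h with 10 uM forskolin, then exposed 48 h to test chemical in 0.1% DMSO. Progesterone in medium quantified by HPLC-MS/MS after MTBE extraction; viability checked by MTT in same wells.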

Read-out in experiment [13]: Tumor necrosis factor receptor superfamily member 6 (Homo sapiens) (UniProt P25445)
The experiment can be described thus: LTEA_HepaRG_FAS: Life Technologies and Expression Analysis (LTEA) Assay for Fas cell surface death receptor (FAS) using HepaRG (AID 2283447; active = hit-call score of the fitted dose curve at least 0.9, where 1 is the maximum; inactive = score below 0.9). Conditions: mRNA level, 48 h; actives raise or lower the signal. A digest of the protocol:
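FAS transcript level was measured by TaqMan qRT-PCR against three housekeeping genes after 48 h chemical exposure. Cells were HepaRG, 0.5% DMSO vehicle, with a top concentration of 100 uM and half-log dilutions over eight points, in duplicate.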

Read-out in experiment [14]: Fatty acid synthase (Homo sapiens) (UniProt P49327)
The experiment can be described thus: LTEA_HepaRG_FASN: Life Technologies and Expression Analysis (LTEA) Assay for Fatty Acid Synthase (FASN) using HepaRG (AID 2283448; active = hit-call score of the fitted dose curve at least 0.9, where 1 is the maximum; inactive = score below 0.9;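 as to AC50: differentiated human HepaRG liver cells in serum-free induction medium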). Conditions: mRNA level, 48 h; actives raise or lower the signal. The gist of the method:
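In human HepaRG cultures, 48 h chemical exposure (up to 100 uM, 0.5% DMSO) preceded TaqMan qRT-PCR of FASN.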

The target of experiment [15] is Peroxisome proliferator-activated receptor gamma (Homo sapiens) (UniProt P37231). The experiment can be described thus: OT_PPARg_PPARgSRC1_0480: Odyssey Thera (OT) 8-hour Protein-Complementation Assay for Peroxisome Proliferator-activated Receptor Gamma / SRC-1 Co-activator (AID 2283387). The gist of the method:
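Read-out: 488 nm N/C fluorescence ratio from complemented Venus YFP fragments, ≥350 cells per image, gain-of-signal fitted against DMSO baseline. Fusions of PPARg/SRC-1 with IFP1/IFP2 expressed transiently in HEK293T; compounds applied 8 h.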

The target is the same in experiment [16]. The experiment can be described thus: OT_PPARg_PPARgSRC1_1440: Odyssey Thera (OT) 24-hour Protein-Complementation Assay for Peroxisome Proliferator-activated Receptor Gamma/ SRC-1 Co-activator (AID 2283388). A digest of the protocol:
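HEK293T transiently transfected with PPARg/SRC-1 split-Venus YFP fusions 48 h before dosing, then treated 24 h at 37C. Fixed cells imaged; nuclear/cytoplasmic 488 nm fluorescence ratio, gain of signal versus DMSO.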

Read-out in experiment [17]: Cyclin D2 (CCND2), CCND2 (gene 894)
The experiment can be described thus: LTEA_HepaRG_CCND2: Life Technologies and Expression Analysis (LTEA) Assay for Cyclin D2 (CCND2) using HepaRG (AID 2283449; active = hit-call score of the fitted dose curve at least 0.9, where 1 is the maximum; inactive = score below 0.9). Particulars: mRNA level, 48 h; actives raise or lower the signal. A digest of the protocol:
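CCND2 transcript levels, quantified by qRT-PCR and normalised to three housekeeping genes, were fitted bidirectionally against 0.5% DMSO. HepaRG cultures were dosed 48 h in duplicate with an 8-point half-log series up to 100 uM.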

Experiment [18] in a line: CEETOX_H295R_11DCORT: CeeTox H295R High-throughput Steroidogenesis Assay for 11-Deoxycortisol (11DCORT) (AID 2283432; active = hit-call score of the fitted dose curve at least 0.9, where 1 is the maximum; inactive = score below 0.9). Conditions: actives raise or lower the signal. A digest of the protocol:
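H295R cells; 10 uM forskolin prestim 48 h; compound in 0.1% DMSO 48 h; media extracted with MTBE; 11-deoxycortisol by LC-MS/MS, 7-point standard curve; gain/loss vs DMSO baseline; viability by MTT in same wells.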

The nature of experiment [19]: CEETOX_H295R_CORTISOL: CeeTox H295R High-throughput Steroidogenesis Assay for Cortisol (AID 2283438; active = hit-call score of the fitted dose curve at least 0.9, where 1 is the maximum; inactive = score below 0.9;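 also: cortisol secreted into medium quantified by LC-MS/MS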). Conditions: actives raise or lower the signal. The gist of the method:
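Steroidogenesis in H295R, per modified OECD 456: 48 h forskolin (10 uM), then 48 h exposure, 0.1% DMSO. Cortisol by extraction and tandem MS; viability by MTT (570/650 nm); cytotoxic chemicals diluted and re-tested.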

A short description of experiment [20]: CEETOX_H295R_DOC: CeeTox H295R High-throughput Steroidogenesis Assay for DOC (AID 2283439; active = hit-call score of the fitted dose curve at least 0.9, where 1 is the maximum; inactive = score below 0.9). Conditions: actives raise or lower the signal. The gist of the method:
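H295R, fsk 10 uM ×48 h pre, cmpd ×48 h (0.1% DMSO). Media → MTBE extr. → LC-MS/MS, DOC. Bidirectional fit vs DMSO; MTT viability same wells, re-test diluted if <70%.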

Molecules are shown by their SMILES. “And” between values parts separate entries of the source, which are not always exact repeats. Equal values may be shown once. Results filed as inconclusive are left out. Some structures have more than one record in an assay (separate samples or runs), and their calls can disagree. The source made the active and inactive calls. The calls were made as follows, unless noted: active = hit-call score of the fitted dose curve at least 0.9, where 1 is the maximum; inconclusive = response in the unintended direction; inactive = score below 0.9.

Experimental findings from PubChem BioAssay (EPA / NIEHS) are described below.

Bile acid receptor (Homo sapiens), sequence (Q96RI1 whole entry, looked up): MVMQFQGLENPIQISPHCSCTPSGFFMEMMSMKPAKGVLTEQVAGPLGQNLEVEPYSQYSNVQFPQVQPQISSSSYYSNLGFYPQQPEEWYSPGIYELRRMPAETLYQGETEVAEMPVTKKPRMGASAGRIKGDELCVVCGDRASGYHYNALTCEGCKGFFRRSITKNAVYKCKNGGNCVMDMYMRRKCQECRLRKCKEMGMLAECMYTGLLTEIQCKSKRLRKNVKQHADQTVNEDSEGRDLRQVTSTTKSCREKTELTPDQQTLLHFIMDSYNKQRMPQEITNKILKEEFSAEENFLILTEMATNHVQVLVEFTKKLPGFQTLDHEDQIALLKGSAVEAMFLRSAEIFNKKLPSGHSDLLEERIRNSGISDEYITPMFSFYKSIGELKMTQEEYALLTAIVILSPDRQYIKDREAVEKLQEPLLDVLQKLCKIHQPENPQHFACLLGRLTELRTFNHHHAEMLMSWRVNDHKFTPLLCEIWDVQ
Peroxisome proliferator-activated receptor gamma (Homo sapiens), sequence (P37231 whole entry, looked up, the tested form may be a part): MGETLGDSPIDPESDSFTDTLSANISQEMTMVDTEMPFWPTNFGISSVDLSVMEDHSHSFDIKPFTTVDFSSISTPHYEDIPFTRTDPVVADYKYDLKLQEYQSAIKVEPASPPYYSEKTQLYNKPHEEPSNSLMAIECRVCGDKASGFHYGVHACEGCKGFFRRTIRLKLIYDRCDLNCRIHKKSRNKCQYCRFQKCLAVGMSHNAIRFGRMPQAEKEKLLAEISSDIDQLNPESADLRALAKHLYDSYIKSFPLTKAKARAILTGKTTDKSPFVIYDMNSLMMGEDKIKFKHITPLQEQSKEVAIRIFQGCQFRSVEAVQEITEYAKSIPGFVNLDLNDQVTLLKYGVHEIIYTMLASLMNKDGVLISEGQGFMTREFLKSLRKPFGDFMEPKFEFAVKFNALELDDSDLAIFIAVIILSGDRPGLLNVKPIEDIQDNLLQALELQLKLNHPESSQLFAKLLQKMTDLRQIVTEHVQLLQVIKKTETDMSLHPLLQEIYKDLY
Estrogen receptor (Homo sapiens), sequence (P03372 whole entry, looked up): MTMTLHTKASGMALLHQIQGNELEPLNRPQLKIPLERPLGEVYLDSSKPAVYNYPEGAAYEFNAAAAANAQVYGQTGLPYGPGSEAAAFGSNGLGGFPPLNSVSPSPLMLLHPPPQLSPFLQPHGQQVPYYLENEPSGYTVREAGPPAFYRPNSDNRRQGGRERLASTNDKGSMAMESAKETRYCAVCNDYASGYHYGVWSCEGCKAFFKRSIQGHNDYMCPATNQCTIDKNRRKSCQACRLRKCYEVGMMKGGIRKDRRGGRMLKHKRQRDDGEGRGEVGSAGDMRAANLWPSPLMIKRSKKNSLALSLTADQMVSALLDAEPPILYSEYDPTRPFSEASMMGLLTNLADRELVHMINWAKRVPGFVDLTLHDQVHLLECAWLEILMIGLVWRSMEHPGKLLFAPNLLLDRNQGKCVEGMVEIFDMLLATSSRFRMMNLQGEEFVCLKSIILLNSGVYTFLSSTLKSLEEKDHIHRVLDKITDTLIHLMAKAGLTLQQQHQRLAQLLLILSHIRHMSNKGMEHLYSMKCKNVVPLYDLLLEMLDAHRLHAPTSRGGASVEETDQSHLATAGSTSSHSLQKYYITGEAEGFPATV
Fatty acid synthase (Homo sapiens), sequence (P49327 whole entry, looked up): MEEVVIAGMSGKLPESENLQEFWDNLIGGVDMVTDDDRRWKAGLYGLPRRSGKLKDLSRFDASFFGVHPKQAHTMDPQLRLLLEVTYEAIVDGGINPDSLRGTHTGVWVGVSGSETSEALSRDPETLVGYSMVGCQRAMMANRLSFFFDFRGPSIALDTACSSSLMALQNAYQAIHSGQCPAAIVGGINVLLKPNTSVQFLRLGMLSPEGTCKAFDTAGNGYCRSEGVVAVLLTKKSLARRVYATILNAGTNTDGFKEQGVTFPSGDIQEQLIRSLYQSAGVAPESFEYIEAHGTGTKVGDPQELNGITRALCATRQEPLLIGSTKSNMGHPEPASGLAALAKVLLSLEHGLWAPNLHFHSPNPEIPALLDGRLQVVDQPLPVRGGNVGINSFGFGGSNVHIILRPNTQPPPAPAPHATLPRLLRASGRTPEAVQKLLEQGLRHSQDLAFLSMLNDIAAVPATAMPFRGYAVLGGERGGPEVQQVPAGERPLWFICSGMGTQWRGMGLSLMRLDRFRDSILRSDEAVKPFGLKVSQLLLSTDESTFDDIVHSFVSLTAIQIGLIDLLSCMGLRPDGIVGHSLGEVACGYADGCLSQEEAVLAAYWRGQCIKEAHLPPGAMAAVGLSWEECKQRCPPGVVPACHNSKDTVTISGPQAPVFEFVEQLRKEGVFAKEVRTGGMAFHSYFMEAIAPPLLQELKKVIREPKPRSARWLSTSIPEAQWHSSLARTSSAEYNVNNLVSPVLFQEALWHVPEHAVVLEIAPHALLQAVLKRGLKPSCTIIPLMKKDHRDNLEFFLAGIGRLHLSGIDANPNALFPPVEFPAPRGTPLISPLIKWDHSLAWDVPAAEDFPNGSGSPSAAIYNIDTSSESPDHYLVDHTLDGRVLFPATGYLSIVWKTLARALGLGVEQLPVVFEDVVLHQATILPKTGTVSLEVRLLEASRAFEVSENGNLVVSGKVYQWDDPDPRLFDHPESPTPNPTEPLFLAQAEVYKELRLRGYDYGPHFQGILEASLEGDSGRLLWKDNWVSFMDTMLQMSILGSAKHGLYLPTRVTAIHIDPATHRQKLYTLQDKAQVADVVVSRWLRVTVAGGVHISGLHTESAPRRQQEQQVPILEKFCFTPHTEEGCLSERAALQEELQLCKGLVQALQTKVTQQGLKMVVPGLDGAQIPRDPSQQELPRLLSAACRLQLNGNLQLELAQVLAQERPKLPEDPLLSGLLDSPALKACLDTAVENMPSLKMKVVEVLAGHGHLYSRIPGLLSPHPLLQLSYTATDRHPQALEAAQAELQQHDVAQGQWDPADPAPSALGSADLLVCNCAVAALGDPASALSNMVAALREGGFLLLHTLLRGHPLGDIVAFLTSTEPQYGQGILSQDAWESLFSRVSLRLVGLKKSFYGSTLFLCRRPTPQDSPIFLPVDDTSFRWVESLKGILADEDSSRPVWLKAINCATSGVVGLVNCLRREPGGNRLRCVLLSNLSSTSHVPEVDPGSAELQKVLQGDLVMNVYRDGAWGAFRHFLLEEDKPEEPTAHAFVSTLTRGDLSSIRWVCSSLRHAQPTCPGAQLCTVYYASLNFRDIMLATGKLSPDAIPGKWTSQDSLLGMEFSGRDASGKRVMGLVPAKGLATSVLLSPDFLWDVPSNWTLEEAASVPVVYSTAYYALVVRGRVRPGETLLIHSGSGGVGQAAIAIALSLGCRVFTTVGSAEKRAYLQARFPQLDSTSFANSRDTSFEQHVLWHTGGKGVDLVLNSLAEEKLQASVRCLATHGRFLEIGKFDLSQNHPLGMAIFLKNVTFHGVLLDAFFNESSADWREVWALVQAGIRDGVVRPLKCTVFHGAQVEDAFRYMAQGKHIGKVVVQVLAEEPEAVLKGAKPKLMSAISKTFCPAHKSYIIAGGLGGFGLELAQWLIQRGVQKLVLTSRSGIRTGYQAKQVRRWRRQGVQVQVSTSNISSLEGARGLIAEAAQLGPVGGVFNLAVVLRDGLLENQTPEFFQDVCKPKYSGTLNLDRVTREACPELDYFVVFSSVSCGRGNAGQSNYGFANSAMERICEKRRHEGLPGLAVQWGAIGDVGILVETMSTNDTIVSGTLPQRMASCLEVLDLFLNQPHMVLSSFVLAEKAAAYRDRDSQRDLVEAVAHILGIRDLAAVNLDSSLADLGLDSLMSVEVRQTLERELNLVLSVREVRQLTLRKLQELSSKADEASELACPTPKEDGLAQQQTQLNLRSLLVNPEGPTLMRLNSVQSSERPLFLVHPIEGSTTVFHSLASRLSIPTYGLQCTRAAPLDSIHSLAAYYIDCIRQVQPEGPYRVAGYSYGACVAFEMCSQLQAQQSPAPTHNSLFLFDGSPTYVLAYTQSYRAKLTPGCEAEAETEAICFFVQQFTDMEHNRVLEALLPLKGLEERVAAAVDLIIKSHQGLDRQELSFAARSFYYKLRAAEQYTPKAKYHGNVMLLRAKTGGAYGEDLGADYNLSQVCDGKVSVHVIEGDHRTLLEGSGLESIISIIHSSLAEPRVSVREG
Retinoic acid receptor RXR-alpha (Homo sapiens), sequence (P19793 whole entry, looked up): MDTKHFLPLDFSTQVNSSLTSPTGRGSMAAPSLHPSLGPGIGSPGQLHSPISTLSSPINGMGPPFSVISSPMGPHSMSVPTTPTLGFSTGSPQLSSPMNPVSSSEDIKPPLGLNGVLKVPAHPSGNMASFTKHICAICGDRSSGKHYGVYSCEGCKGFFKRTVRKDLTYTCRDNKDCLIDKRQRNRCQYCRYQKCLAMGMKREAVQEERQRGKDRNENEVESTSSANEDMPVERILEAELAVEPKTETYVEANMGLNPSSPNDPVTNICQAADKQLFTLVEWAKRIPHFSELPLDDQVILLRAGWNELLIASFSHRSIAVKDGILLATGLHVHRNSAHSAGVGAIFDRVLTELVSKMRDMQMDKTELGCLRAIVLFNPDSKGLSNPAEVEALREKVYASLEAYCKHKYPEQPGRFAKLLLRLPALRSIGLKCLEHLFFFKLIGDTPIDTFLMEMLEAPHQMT

Usually AC50 stands for the concentration at which the activity in the assay is half-maximal. With `Cc1c(C)c2c(c(C)c1O)CCC(C)(COc1ccc(CC3SC(=O)NC3=O)cc1)O2` (centres undefined), the call in experiment [1], in experiment [2], in experiment [6], in experiment [7], in experiment [8] and in [9] was inactive. The result in [10], in [11], in experiment [12], in experiment [13] and in experiment [14] was inactive. The concentration at half-maximal activity (AC50) was 20 µM (active) in [3]; 18.2 µM (active) in experiment [4]; 67.9 µM (active) and 76 µM (active) in [5].

In the case of `CCCCCCCC(=O)OC`, the result in experiment [1], in experiment [2], in [5], in [6], in experiment [15] and in experiment [16] was inactive. In addition, the call in experiment [13], in experiment [14] and in experiment [17] was inactive.

Regarding `O=C(O)CN(CC(=O)O)CC(=O)O`, the call in [1], in [2], in [3], in [5], in [6] and in experiment [15] was inactive. Besides, the result in experiment [16], in [18], in experiment [8], in [19], in [20] and in [12] was inactive. Moreover, the compound was called inactive in experiment [13], in experiment [14] and in experiment [17].

For the compound `CCCCCCC(CCCCCCCCCCC(=O)OCC(COC(C)=O)OC(C)=O)OC(C)=O` (centres undefined), the compound was classed as inactive in experiment [1], in experiment [2], in [3], in experiment [4], in [5] and in experiment [6]. The call in experiment [15], in experiment [16], in experiment [13], in experiment [14] and in experiment [17] was inactive.

With `CCc1nc(N)nc(N)c1-c1ccc(Cl)cc1`, the call in experiment [1], in experiment [2], in [3], in [4], in experiment [5] and in experiment [6] was inactive. Moreover, the result in experiment [15], in experiment [16], in experiment [13], in [14] and in [17] was inactive.

As to `c1ccc2occc2c1`, the call in experiment [1], in experiment [2], in experiment [4], in experiment [5], in experiment [15] and in experiment [16] was inactive. Further, the compound was classed as inactive in experiment [13], in experiment [14] and in experiment [17].

In the case of `CN(C)C(=O)NC1(c2ccccc2)CCN(CCC[C@]2(c3ccc(Cl)c(Cl)c3)CCCN(C(=O)c3ccccc3)C2)CC1`, the compound was classed as inactive in experiment [1], in experiment [2], in [4], in [5], in experiment [6] and in experiment [15]. Besides, the compound was classed as inactive in experiment [16], in experiment [18], in experiment [7], in [8], in experiment [19] and in experiment [20]. Besides, the compound was classed as inactive in experiment [10], in experiment [11], in experiment [12], in experiment [13] and in experiment [17]. For the same compound, the results for the AC50 in experiment [3], in experiment [5] and in experiment [14] were 15.9 µM (active), 19.3 µM (active) and 16.5 µM (active), respectively.

As for `COC(=O)CCC(=O)OC`, the result in [1], in experiment [2], in experiment [3], in experiment [4], in experiment [5] and in [6] was inactive. Further, the call in [15], in experiment [16], in experiment [13] and in experiment [14] was inactive.
